Screens (PubChem BioAssay)
Giardia FBPA inh: qHTS Assay for Inhibitors of Fructose-1,6-bisphosphate Aldolase from Giardia Lamblia | 290,000 tested, 0.71% active | Potency, µM (highest dose often 59.6 µM), without a hit: at the top dose activity, negative = inhibition, most hits filed as inhibitors | purified Giardia FBPA; note: potency is the fitted concentration of half-maximal effect; % is set by controls: 0 for no effect and ±100 for the full control effect; nearly all actives have a fitted effect of over 55% in size
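40 nM FBPA preincubated 10 min at RT with compound (up to 57.5 uM final), then substrate plus GAPDH/TPI/NAD/arsenate coupling and diaphorase/resazurin added. Fluorescence read after 20 min at RT, 525/598 nm.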
CHX counter: Cycloheximide Counterscreen for Small Molecule Inhibitors of Shiga Toxin. cell reporter, cycloheximide protein synthesis inhibition counterscreen. max response, %. 300,000 tested, 12% active; in the data active = max response mostly above about 13%, no sharp cut-off; inactive = mostly below about 14%; note: read at 38.3 µM for the half of the compounds with a filed dose; 0% is about no effect
NS1 inh: qHTS Assay for Inhibitors of Influenza NS1 Protein Function; Potency, µM (highest dose often 46.1 µM), for inactives: at the highest dose activity, positive = more growth; 270,000 tested, 0.4% active; AID 2326, 2010; calls by dose curve; note: potency is the fitted concentration of half-maximal effect; actives are rising curves; nearly all actives have a fitted effect of over 50% in size
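Recovery from NS1-induced slow growth read by OD600 in budding yeast switched to galactose assay medium (pH 6.0, -URA) at 1:100 dilution. Compound 23 nl per well; the matching strain lacking NS1 serves as control.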
Shiga toxin inh: A qHTS for Small Molecule Inhibitors of Shiga Toxin; Vero cells, Shiga toxin protein synthesis inhibition reporter; inhibition, % at 38.7 µM; 290,000 tested, 9.2% active; AID 2315, 2010; in the data active = inhibition mostly above about 28%, no sharp cut-off; inactive = mostly below about 43%; note: 0% is about no effect
LmPK inhibitor: qHTS Assay for Inhibitors of Leishmania Mexicana Pyruvate Kinase (LmPK). 290,000 tested, 0.37% active. purified LmPK, Kinase-Glo ATP luminescence, 1 h. Potency, µM (titrated, usually from 57.5 µM), without a hit: at the highest dose activity change, negative = inhibition, actives largely listed as inhibitors. AID 1721, 2009; note: potency is the fitted concentration of half-maximal effect; % is set by controls: 0 for no effect and ±100 for the full control effect
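Pyruvate kinase activity monitored as ATP production (luciferase luminescence). Conditions: 0.1 nM enzyme, 0.5 mM PEP, 0.1 mM ADP, 1 h, RT; normalized against uninhibited and no-enzyme wells.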
Starred values were filed as active, the others as inactive; ? = inconclusive; / = not tested or not shown; [ ] = another dose, or the depositor's remark. A selection follows. Unless noted, calls come from the whole dose curve; as a rule, active = well fitted curve in the direction sought with a large enough effect; inconclusive = small, poorly fitted or top-dose-only effect, or another doubt; inactive = no such curve, though single readings can be large; an effect the other way counts as inactive or inconclusive.

SMILES	Giardia FBPA inh	CHX counter	NS1 inh	Shiga toxin inh	LmPK inhibitor
COc1ccc(OCCn2cc(C=O)c3ccccc32)cc1	-9%	-3	9%	12	1%
O=C(Nc1ccc2nc3ccccc3nc2c1)c1ccc(Br)cc1	?	6	4%	5	-7%
CCOC(=O)CSc1nc(C)c(C(C)=O)cc1C#N	-4%	18*	-13%	100*	-2%
CCn1c(CN(C)c2ccccc2)nc2ccccc21	-14%	3	20%	10	0%
Cc1cc(OCC(=O)O/N=C(\N)c2ccccc2)cc(C)c1Cl	0%	5	9%	9	3%
O=C(c1cc(C(F)(F)F)cc(C(F)(F)F)c1)N1CCC2(CCCN(Cc3nccs3)C2)CC1	-1%	/	/	/	/
